± gives the standard deviation of the averaged measurements.

Our source for the progeny production values is the supplement of paper PMC10732440.

In one assay the test system is Caenorhabditis elegans N2 infected with Nematocida parisii ERTm1. The assay is described as follows: progeny production relative to DMSO uninfected control; higher = more progeny despite microsporidia infection (inhibition of infection with low host toxicity). As to conditions: infection time 6 days; 40 µM. How it is done:
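Bleach-synchronised C. elegans N2 L1 larvae (100 per well) were grown in 96-well plates in K-medium with 5x E. coli OP50 and 15,000 N. parisii spores/uL, plus Pandemic Response Box compound at 100 uM or 40 uM (1% DMSO), for 6 days at 21 C with shaking. Worms were stained with Rose Bengal, scanned on a flatbed scanner and counted with WorMachine. Progeny production is given as % of the DMSO uninfected control (triplicate wells), so higher values mean the compound restores progeny despite infection.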
Turning to `CSC[C@H]1CN(Cc2c[nH]c3c(N)ncnc23)C[C@@H]1O`, the progeny production was 8.02 ± 2.9%.

`CCCCC(CC)CNC(=N)NC(=N)NCCCCCCNC(=N)NC(=N)NCC(CC)CCCC` (stereo not given) registered a progeny production of 5.25 ± 0.29%.

Compound `CCCCCCCCCN1C[C@@H](O)[C@H](O)[C@@H](O)[C@@H]1CO` yielded a progeny production of 6.57 ± 1.1%.

Consider `O=C(NCc1cccc2ccccc12)c1cccs1`, for which the progeny production amounted to 3.62 ± 2.1%.

Compound `CCc1cc(CCC(=O)Nc2ccccc2O)c(O)nc1C` came in with a progeny production of 4.5 ± 1.7%.

Consider `C(=C\c1nc2ccccc2[nH]1)/c1ccc2c(c1)OCO2`, for which the progeny production was 7.35 ± 5.9%.

`COc1ccc(CNC(=O)C2CCN([C@H](C)c3cccc4ccccc34)CC2)cc1` returned a progeny production of 4.66 ± 2.1%.

The compound `CC(C)Oc1ccc(-c2nc(-c3cccc4c3CC[C@@H]4NCCO)no2)cc1C#N` had a progeny production of 3.24 ± 0.4%.

As for `CC[C@@]1(O)C(=O)OCc2c1cc1n(c2=O)Cc2cc3c(CN(C)C)c(O)ccc3nc2-1`, the progeny production came out at 7.48 ± 1.6%.

Consider `COc1ccccc1NC(=O)c1ccccc1Sc1ccc([N+](=O)[O-])cc1`, for which the progeny production stood at 6.65 ± 3.2%.

Compound `CC1(C)[C@H](C(=O)O)N2C(=O)C[C@H]2S1(=O)=O` yielded a progeny production of 4.44 ± 0.8%.

`Cc1cc(CCOc2c(C)cc(-c3nnn(C)n3)cc2C)on1` had a progeny production of 4.64 ± 1.1%.

On to `O=C1CCC(N2C(=O)c3ccccc3C2=O)C(=O)N1` (stereo not given), for which the progeny production came to 9.53 ± 5.1%.

`CC(C)CCN1C(=O)C(C2=NS(=O)(=O)c3cc(NS(C)(=O)=O)ccc3N2)=C(O)[C@@H]2[C@H]3CC[C@H](C3)[C@@H]21` gave a progeny production of 3.42 ± 3.9%.

`COc1ccc(NC(=O)CC2Sc3ncnn3C2=O)cc1` (stereo not given) registered a progeny production of 8.48 ± 3.4%.

As for `Fc1ccc(-c2nc(-c3c[nH]c4ccc(Br)cc34)[nH]c2-c2ccc(F)cc2)cc1`, the progeny production was 3.87 ± 1.5%.

`O=C(O)c1ccccc1Sc1ncnc2sc3c(c12)CCC3`: the progeny production came to 3.94 ± 1.7%.

The compound `O=C(O)c1cc(-c2ccc(Br)cc2)nc2ccc(Cl)cc12` displayed a progeny production of 4.63 ± 0.086%.

In turn, `CCC(C)n1ncn(-c2ccc(N3CCN(c4ccc(OCC5COC(Cn6cncn6)(c6ccc(Cl)cc6Cl)O5)cc4)CC3)cc2)c1=O` (stereo not given) gave a progeny production of 4.85 ± 1.2%.

For `CCc1cc(O)c(Oc2ccc(C(N)=O)cc2F)cc1F`, the progeny production worked out at 3.13 ± 2.7%.

Staying with this assay, now noted: infection time 6 days; 100 µM.
`CSC[C@H]1CN(Cc2c[nH]c3c(N)ncnc23)C[C@@H]1O` registered a progeny production of 15.3 ± 10%.

For `CCCCC(CC)CNC(=N)NC(=N)NCCCCCCNC(=N)NC(=N)NCC(CC)CCCC` (stereo not given), the progeny production is 24.3 ± 32%.

`CCCCCCCCCN1C[C@@H](O)[C@H](O)[C@@H](O)[C@@H]1CO` yielded a progeny production of 11.9 ± 5.5%.

`O=C(NCc1cccc2ccccc12)c1cccs1` had a progeny production of 12.9 ± 10%.

`CCc1cc(CCC(=O)Nc2ccccc2O)c(O)nc1C` came in with a progeny production of 9.45 ± 3.1%.

`C(=C\c1nc2ccccc2[nH]1)/c1ccc2c(c1)OCO2` yielded a progeny production of 16.6 ± 18%.

For `COc1ccc(CNC(=O)C2CCN([C@H](C)c3cccc4ccccc34)CC2)cc1`, the progeny production worked out at 15.7 ± 6.6%.

For the compound `CC(C)Oc1ccc(-c2nc(-c3cccc4c3CC[C@@H]4NCCO)no2)cc1C#N`, the progeny production worked out at 4.7 ± 2.8%.

Regarding `CC[C@@]1(O)C(=O)OCc2c1cc1n(c2=O)Cc2cc3c(CN(C)C)c(O)ccc3nc2-1`, the progeny production is 10 ± 2.5%.

On to `COc1ccccc1NC(=O)c1ccccc1Sc1ccc([N+](=O)[O-])cc1`, for which the progeny production amounted to 14.7 ± 2.9%.

The compound `CC1(C)[C@H](C(=O)O)N2C(=O)C[C@H]2S1(=O)=O` yielded a progeny production of 10.7 ± 7.8%.

Compound `Cc1cc(CCOc2c(C)cc(-c3nnn(C)n3)cc2C)on1` had a progeny production of 8.74 ± 2.1%.

`O=C1CCC(N2C(=O)c3ccccc3C2=O)C(=O)N1` (stereo not given): the progeny production was 13.3 ± 8.9%.

For `CC(C)CCN1C(=O)C(C2=NS(=O)(=O)c3cc(NS(C)(=O)=O)ccc3N2)=C(O)[C@@H]2[C@H]3CC[C@H](C3)[C@@H]21`, the progeny production was 9.92 ± 5.3%.

`COc1ccc(NC(=O)CC2Sc3ncnn3C2=O)cc1` (stereo not given) gave a progeny production of 14.8 ± 8.1%.

Regarding `Fc1ccc(-c2nc(-c3c[nH]c4ccc(Br)cc34)[nH]c2-c2ccc(F)cc2)cc1`, the progeny production worked out at 6.81 ± 2.8%.

With `O=C(O)c1ccccc1Sc1ncnc2sc3c(c12)CCC3`, the progeny production was 25.2 ± 16%.

With `O=C(O)c1cc(-c2ccc(Br)cc2)nc2ccc(Cl)cc12`, the progeny production turned out to be 11.3 ± 3.5%.

`CCC(C)n1ncn(-c2ccc(N3CCN(c4ccc(OCC5COC(Cn6cncn6)(c6ccc(Cl)cc6Cl)O5)cc4)CC3)cc2)c1=O` (stereo not given) displayed a progeny production of 22.8 ± 5.2%.

In turn, `CCc1cc(O)c(Oc2ccc(C(N)=O)cc2F)cc1F` registered a progeny production of 8.3 ± 5.3%.
